# Results from PubChem BioAssay (Tox21).
# The source made the active and inactive calls. Calls come from the whole dose curve; as a rule, active = well fitted curve in the direction sought with a large enough effect in the repeat runs; inconclusive = weak or mixed curves; inactive = flat fitted curve, though single readings scatter.
# Assay: qHTS assay to test for compound auto fluorescence at 590 nm (red) in HepG2 cells (AID 720674)
# Settings: HepG2 autofluorescence, red 540/590 nm, 1 h; series mostly up to 91.3 µM
# Description: U.S. Tox21 Program National Center for Advancing Translational Sciences [NCATS] NIH Chemical Genomics Center [NCGC] U.S. Environmental Protection Agency [EPA] National Institutes of Environmental Health Sciences [NIEHS] National Toxicology Program [NTP] U.S. Food and Drug Administration [FDA] Tox21 Assay Overview: Compound auto fluorescence often interferes with screening of the compound library against various biological targets and signaling pathways. Some of these compounds may have fluorophoric properties. Such properties may interfere with the assay outputs resulting in false positives and/or negatives. To decrease such complications and ensure the compound activities are relevant in terms of biological response, the Tox21 10K compound library was screened for auto fluorescence. From the fluorophores used as reporter signals in our screening assays, the auto fluorescence equivalencies of compounds against three fluorophores have been evaluated: Triamterene, Fluorescein and Rose Bengal sodium for blue, green and red fluorescence, respectively. The fluorescence intensities were measured using Excitation/Emission wavelengths at 405/460nm, 485/535nm and 540/590nm for blue, green and red labels, respectively. This assay includes the red fluorescence data.
# Tox21 Assay Protocol Summary: 2,000 HepG2 cells in 5 uL of culture medium (MEM containing 10% FBS) per well were dispensed into black wall/clear bottom 1536-well plates using a Multidrop Combi Dispenser (ThermoFisher Scientific, Waltham, MA). The assay plates were incubated overnight at 37 C to allow cell attachment to the well bottom, followed by the transfer of 23 nL compound or DMSO vehicle by a pintool work station (Kalypsys , San Diego, CA). After the assay plates were incubated for 1 hr at 37 C and 5% CO2, fluorescence intensities in the assay plates were measured by an Envision (PerkinElmer, Shelton, CT) plate reader using three labels for measuring blue, green and red fluorescence at […] 460, 535 and 590 nm respectively.
# % is set by controls: 0 for no effect and ±100 for the full control effect.
SMILES,outcome,"fluorescence, relative to Rose Bengal"
O=C(CN1CCN(Cc2ccc3c(c2)OCO3)CC1)N1c2ccccc2Sc2ccccc21,inactive,
CC(=O)OC(C(=O)c1ccccc1)c1ccccc1 (stereo not given),inactive,
Cc1ccc(S(=O)(=O)NC(=O)NC2CCCCCCC2)cc1,inactive,
COc1cc(C=O)ccc1OC(=O)C(C)C,inactive,
O=CN1CCOCC1,inactive,
CCNC(=O)/C=C/c1cccc(Br)c1,inactive,
C=C(C)C(=O)OC1CC(C)CC(C)(C)C1 (stereo not given),inactive,
O=c1[nH]c(=O)c2ccccc2o1,inactive,
OC[C@@H](O)[C@H](O)[C@@H](O)[C@@H](O)CO,inactive,
C[C@H]1O[C@H](O[C@H]2[C@H](O)[C@@H](O)[C@@H](O[C@H]3[C@H](O)[C@@H](O)[C@H](O)O[C@@H]3CO)O[C@@H]2CO)[C@H](O)[C@@H](O)[C@@H]1N[C@H]1C=C(CO)[C@@H](O)[C@H](O)[C@H]1O,inactive,
NS(=O)(=O)c1ccc(Cl)c(S(N)(=O)=O)c1,inactive,
O=S(=O)(O)CCO,inactive,
Cc1ccccc1OCC1CO1 (stereo not given),inactive,
N#CCCOCCOCCC#N,inactive,
CNCc1ccccc1,inactive,
CCOc1ccc(NC(=O)OC(C)C)cc1OCC,inactive,
CC(C)CCO,inactive,
CCCCCCCCCCCCCCCC(=O)NCCO,inactive,
Cn1c(=O)c2c(ncn2CC2OCCO2)n(C)c1=O,inactive,
CCCCC(CC)COC(=O)c1ccccc1 (stereo not given),inactive,

SMILES,outcome,"fluorescence, relative to Rose Bengal"
NC(=O)NC(=O)Cc1ccccc1,inactive,
CCOC(=O)C(C)(C)C,inactive,
CC(=O)OCCCc1ccccc1,inactive,
Nc1ccc(/C=C/c2ccc(N)cc2S(=O)(=O)O)c(S(=O)(=O)O)c1,inactive,
Nc1ccnc(=O)[nH]1,inactive,
C1CCN2C[C@@H]3C[C@@H](CN4CCCC[C@@H]34)[C@H]2C1,,0.0708% [at 18.6 µM] (inactive)
COc1cc([N+](=O)[O-])ccc1N,inactive,
CCCOCCOCCOCCO,inactive,
Nc1cc(Cl)cc(S(=O)(=O)O)c1O,inactive,
COC(/C=C(\C)CCC=C(C)C)OC,inactive,
CC1CCC(C(C)(C)S)C(=O)C1 (stereo not given),inactive,
Cc1nc([N+](=O)[O-])cn1-c1ccc([N+](=O)[O-])cc1,inactive,
O=C(Oc1ccccc1C(=O)O)c1ccccc1O,inactive,
CC(=O)c1ccc(OCC(=O)N2CCCCC2)cc1,inactive,
C[C@@H]1C[C@H]2[C@@H]3C[C@H](F)C4=CC(=O)C=C[C@]4(C)[C@@]3(F)[C@@H](O)C[C@]2(C)[C@@]1(O)C(=O)CO,,-0.458% [at 18.6 µM] (inactive)
Nc1cc(C(=O)O)ccc1Cl,inactive,
CCCCC(CC)C(=O)OC(C)C (stereo not given),inactive,
CCN(Cc1cccc(S(=O)(=O)O)c1)c1ccccc1,inactive,
CO[Si](CCCCl)(OC)OC,inactive,
CC(C)COC(=O)CC(C(=O)OCC(C)C)S(=O)(=O)O (stereo not given),inactive,
